This passage reports Potency results from PubChem BioAssay AID651644 (National Center for Advancing Translational Sciences (NCATS), 2012).

Among all 360,000 compounds or so, about 750 (0.21%) were called active. Another 2% or so got no clear call; they are omitted. The call rests on the fitted dose curve; in most records, active means well fitted falling curve with a large enough effect; inconclusive means small, poorly fitted or top-dose-only effect; inactive means no such curve, though single readings can be large or run the other way. The entries come from a sample that favours actives as a whole. Where a call stands in place of a potency, no number is given.
Potency means the concentration at half of the fitted maximal effect.

The experiment is described as follows: qHTS Assay for Inhibitors of the HIV-1 protein Vpr. Further: nearly all actives have a fitted effect of over 50% in size. The conditions noted are these: S. pombe RE007 Vpr strain, BacTiter-Glo ATP luminescence, 24 h; series mostly up to 92.2 µM. An excerpt: Human immunodeficiency virus type 1 (HIV-1), the causative agent of AIDS, contains a protein called viral protein R (Vpr) that plays an important role in the viral life cycle and the pathogenesis of HIV-1.
These Vpr specific activities include cytoplasmic-nuclear shuttling, induction of cell cycle G2 arrest and cell killing. The cytoplasmic-nuclear shuttling is believed to participate in nuclear transport of the proviral integration complex (PIC). The cell cycle G2 arrest induced by Vpr is thought to suppress human immune functions by preventing T cell clonal expansion and to provide an optimized cellular environment for maximal levels of viral replication. In addition, Vpr induces apoptosis, which may contribute to the depletion of CD4 T cells in HIV-infected patients. Since the Vpr-specific activities have been linked to such clinical manifestation of AIDS as activation of viral replication, suppression of host immune responses and depletion of CD4+ T-lymphocytes, identification of new molecular probes that can inhibit the Vpr activities could potentially provide a new approach to reduce Vpr-mediated detrimental effects in HIV-infected patients, and thus prolong patient's lives. Currently, there are no anti-Vpr drugs.
A fission yeast (Schizosaccharomyces pombe) model system for the Vpr studies has been developed which measures HIV-1 Vpr-induced cell death. This assay will be used for to screen the NIH Molecular Libraries Small Molecule Repository (MLSMR) identify small molecule HIV-1 Vpr inhibitors.
NIH Chemical Genomics Center [NCGC]
NIH Molecular Libraries Probe Centers Network [MLPCN]
Assay Submitter (PI): Richard Zhao, University of Maryland
The fission yeast RE007 strain was used, which carries a single integrated copy of HIV-1 vpr gene in the yeast chromosome. The starting culture was frozen stock 100ul of yeast RE007 in 150ml of *PMG+AL medium, Incubation in 30 degree plus 99% humidity for 18 hours. Next day dispensed 2.5ul of PMG+AL medium in each well to 1536 well white solid plate, then 23nL compound were delivered to each well using a pin tool. Check OD for overnight culture and add cell density at 0.01 for each well, incubation in 30 degree plus 99% humidity for 24 hours. After add 5 ul of *BacTiter/Glo detect reagent to each well at room temperature for 5 minutes then to red out results with Viewlux CCD camera.
`COc1ccc(C(=O)CN2C(=O)NC3(CCc4ccccc43)C2=O)c(OC)c1` (centres undefined): the Potency entry is “inactive”.

As to `Cc1[nH]nc(SCC(=O)NCC(C)C)c1[N+](=O)[O-]`, the Potency result is “inactive”.

In the case of `CC1(C)CC[C@]2(C(=O)O)CC[C@]3(C)C(=CCC4[C@@]5(C)CC[C@H](O)C(C)(C)C5[C@H](O)C[C@]43C)[C@@H]2C1` (some centres undefined), the Potency entry was “inactive”.

For `COc1cc(/C=N/NC(=O)Nc2ccccc2)ccc1OCCOc1ccccc1C`, the Potency entry was “inactive”.

As to `CCOC(=O)c1ccc(N2C(=O)CC(Sc3nc(O)c(CC)c(=O)[nH]3)C2=O)cc1` (centres undefined), the Potency entry is “inactive”.

On to `CC(C)(C)C(=O)Nc1ccc(C(=O)N/N=C/c2ccccc2OC(=O)c2ccc(Cl)cc2Cl)cc1`, for which the Potency result is “inactive”.

Take `CCC(C)c1ccccc1N1CC(C(=O)N2CCN(S(=O)(=O)c3ccc(F)cc3)CC2)CC1=O` (centres undefined): the Potency result was “inactive”.

For `CCC1Nc2ncnc(N3CCN(c4ccccc4)CC3)c2N(Cc2ccc(Cl)cc2)C1=O` (centres undefined), the Potency result is “inactive”.

Regarding `CN(C)NC(=O)C(NC(=O)c1ccc(N)cc1)C12CC3CC(CC(C3)C1)C2` (centres undefined), the Potency entry is “inactive”.

Take `CCCCOC(=O)c1ccc(N2C(=O)CC(N3CCN(C/C=C/c4ccccc4)CC3)C2=O)cc1` (centres undefined): the Potency entry is “inactive”.

Turning to `NC1=C([N+](=O)[O-])C(c2ccccc2)C2=C(CCCC2=O)O1` (centres undefined), the Potency entry was “inactive”.

For the compound `CCCOc1ccc(NC(=O)CC2C(=O)N(C)C(=S)N2Cc2ccc3c(c2)OCO3)cc1` (centres undefined), the Potency result was “inactive”.

Regarding `O=C(N/C(=C/c1ccc(Cl)cc1)C(=O)N1CCCCC1)c1ccco1`, the Potency result is “inactive”.

Turning to `O=C(O)c1ccc(N=NN2CCOCC2)cc1`, the Potency result is “inactive”.

On to `Cc1nn(CC(=O)N2CCCCC2)c(=O)c2nn(-c3ccccc3)c(C)c12`, for which the Potency entry was “inactive”.

For `O=c1c2ccccc2ncn1CCc1ccncc1`, the Potency entry is “inactive”.

For `CC(C)C(c1nnnn1C1CCCCC1)N1CCN(C(=O)c2ccco2)CC1` (centres undefined), the Potency result is “inactive”.

Turning to `O=C(c1cccc(Br)c1)N1CCN(C2=NS(=O)(=O)c3ccccc32)CC1`, the Potency result is “inactive”.

`Cc1nn(C)c(C)c1S(=O)(=O)N1CCc2ccccc21`: the Potency result is “inactive”.

For `COC(=O)c1cc(C(=O)OC)cc(N2C(=O)CC(N3CCN(c4ccccc4)CC3)C2=O)c1` (centres undefined), the Potency entry was “inactive”.

Take `CC(C)OC(=O)c1ccc(NCc2cc(O)ccc2O)cc1Cl`: the Potency was 28.2 µM (active).

Regarding `COC(=O)C1CCN(C(=O)COC(=O)c2cc(S(=O)(=O)N3CCOCC3)ccc2C)CC1`, the Potency entry is “inactive”.

For the compound `COc1ccccc1N1CCN(S(=O)(=O)c2ccc3c(c2)NC(=O)CS3)CC1`, the Potency result is “inactive”.

Regarding `CCOc1ccc(CCNC(=O)CSc2cc(=O)n(C)c3ccc(Cl)cc23)cc1OCC`, the Potency result is “inactive”.

Turning to `O=C(NCCc1ccccn1)c1cccnc1Oc1ccc(Cl)cc1`, the Potency entry is “inactive”.

As to `O=C1NC(=O)N(c2ccccc2)C(=O)/C1=C/c1ccc([N+](=O)[O-])s1`, the Potency is 28.2 µM (active).

In the case of `COc1ccccc1C(=O)NCc1nnc(SC(C)C(=O)Nc2nccs2)n1C` (centres undefined), the Potency entry was “inactive”.

In the case of `COc1ccc(C(=O)C(OP(=O)(OC)OC)c2ccccc2OC)cc1` (centres undefined), the Potency result was “inactive”.

For `CCOC(=O)c1ccc(-n2c(C)nc3c(cnn3-c3ccccc3C)c2=O)cc1`, the Potency entry was “inactive”.

Turning to `C=CCOc1ccc(/C=C/C(=O)OCC(=O)NC2CCCCCC2)cc1`, the Potency result was “inactive”.

With `O=C(OCC(O)C(O)COC(=O)c1ccccc1)c1ccccc1` (centres undefined), the Potency result was “inactive”.

For the compound `Fc1ccccc1N=C1Nc2cccc3cccc1c23`, the Potency is 25.1 µM (active).

Take `O=C(Nc1ccc(S(=O)(=O)N2CCc3ccccc3C2)cc1)c1ccccc1`: the Potency entry is “inactive”.

Consider `COc1ccc(N2CCN(C3CC(=O)N(c4ccc5c(c4)OCCO5)C3=O)CC2)cc1` (centres undefined), for which the Potency entry was “inactive”.

With `COc1ccc(CN2C(=O)C(CC(=O)NCc3cccc4ccccc34)CC(C(=O)N3CCOCC3)=C2C)cc1` (centres undefined), the Potency result is “inactive”.

`CCCNC(=O)c1ccccc1NC(=O)CSCc1ccc(OC)cc1`: the Potency result was “inactive”.

On to `COc1ccc(CCN2C(=O)CC(N3CCC(C(N)=O)CC3)C2=O)cc1OC` (centres undefined), for which the Potency entry is “inactive”.

As to `CCSc1ccccc1C(=O)Nc1ccc2c(c1)OCO2`, the Potency was 28.2 µM (active).

Take `Cc1nn(CCCC(=O)NCc2ccccc2Cl)c(=O)c2nccn12`: the Potency result is “inactive”.

Take `NNc1cccc(C=Cc2ccccc2)cc1=O`: the Potency was 28.2 µM (active).

Consider `CCCCn1c(N)c(N(CCC(C)C)C(=O)COC(=O)c2ccc(CC)cc2)c(=O)[nH]c1=O`, for which the Potency result was “inactive”.

Turning to `CC1CCCC(C)N1C(=O)CN1CCN(c2nc(-c3ccc(F)cc3)cs2)CC1` (centres undefined), the Potency result was “inactive”.

Turning to `O=C(CCn1nnnc1CN1CCOCC1)N1CCC(c2ccccc2Cl)C1` (centres undefined), the Potency entry is “inactive”.

Take `Cc1ccc(NC(=O)C2CCC(C(C)(C)C)CC2)cc1S(=O)(=O)N1CCOCC1` (centres undefined): the Potency result is “inactive”.

Regarding `O=C(Nc1ccc(F)cc1)Nc1nnc([C@H]2C[C@H](O)[C@@H](CO)O2)s1`, the Potency entry is “inactive”.

Regarding `O=C(CP(=O)(c1ccccc1)c1ccccc1)N1CCOCC1`, the Potency result was “inactive”.

Consider `O=C(NC1CCCC1)C(c1c(F)cccc1Cl)N(C(=O)c1csnn1)C1CC1` (centres undefined), for which the Potency entry was “inactive”.

As to `CCOC(=O)N(Cc1ccccc1)C1CC1`, the Potency result was “inactive”.

`Cc1ccc(OCCCCc2c(C)n[nH]c2C)cc1`: the Potency result is “inactive”.

For `Cc1[nH]c(C)c(S(=O)(=O)N2CCC(C)CC2)c1C(=O)N1CCCC1`, the Potency entry was “inactive”.

For the compound `COc1cccc(C(=O)N/N=C(\C)c2cccc(NC(=O)c3ccc(F)cc3)c2)c1OC`, the Potency entry is “inactive”.

As for `COc1ccc(C(=O)Nc2ccccc2C(=O)N/N=C/c2ccccc2OC)cc1`, the Potency is 35.5 µM (active).

Regarding `CCSC1(SCC)N=C(N)C2(C#N)C(c3ccccc3)NC(C)=CC12C#N` (centres undefined), the Potency was 4.47 µM (active).

Consider `O=S1(=O)CCOC[C@H](CC2CCCCC2)N1Cc1ccc(F)cc1`, for which the Potency result is “inactive”.

With `O=C1C(Cl)=C(Oc2ccccc2)C(=O)c2ccccc21`, the Potency was 3.16 µM (active).

As for `O=C(O)c1cscn1`, the Potency entry was “inactive”.

On to `CC(C)CC1(C(=O)NCc2ccccn2)C=CCN1C(=O)c1ccccc1` (centres undefined), for which the Potency entry was “inactive”.

On to `O=C(NNC1CC(=O)N(c2cccc(Cl)c2)C1=O)c1cccnc1` (centres undefined), for which the Potency result was “inactive”.

As to `CC1(C(=O)Nc2ccc3c(c2)OCCO3)CSCC(=O)N1CCOc1ccccc1` (centres undefined), the Potency entry was “inactive”.

Turning to `Cc1ccc2cc3cc(C(=O)N4CCCCCC4)oc3nc2c1`, the Potency result was “inactive”.

On to `COc1ccc(N=C2C=CC(=O)O2)cc1`, for which the Potency was 8.91 µM (active).

As for `NC(=O)Nc1ccccc1C(=O)NCCc1ccccc1`, the Potency result is “inactive”.

With `CN(C)CC1Oc2ccccc2OC1(O)c1ccccc1` (centres undefined), the Potency was 10 µM (active).

`O=C(CC1OC(=O)c2ccccc21)NC1CCCCC1` (centres undefined): the Potency result was “inactive”.
